Screens: PubChem, several laboratories
Wee1 degr inh: human Wee1 degradation inhibition, primary screen; HeLa Luc-Wee1K328M stability, luciferase luminescence; 100% = proteasome inhibitor MG132 effect; reporter increase, % at 5 µM; hit rate 1.2% among 220,000;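 active = activation above the mean of all tested compounds plus 3 SD, set per screening run, cut at about 8.8% in these data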;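 note: cells exposed to compound for 20 h before luminescence read; 0% = DMSO alone and 100% = MG132 at 30 µM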
Target sequence (P30291 whole entry K328M): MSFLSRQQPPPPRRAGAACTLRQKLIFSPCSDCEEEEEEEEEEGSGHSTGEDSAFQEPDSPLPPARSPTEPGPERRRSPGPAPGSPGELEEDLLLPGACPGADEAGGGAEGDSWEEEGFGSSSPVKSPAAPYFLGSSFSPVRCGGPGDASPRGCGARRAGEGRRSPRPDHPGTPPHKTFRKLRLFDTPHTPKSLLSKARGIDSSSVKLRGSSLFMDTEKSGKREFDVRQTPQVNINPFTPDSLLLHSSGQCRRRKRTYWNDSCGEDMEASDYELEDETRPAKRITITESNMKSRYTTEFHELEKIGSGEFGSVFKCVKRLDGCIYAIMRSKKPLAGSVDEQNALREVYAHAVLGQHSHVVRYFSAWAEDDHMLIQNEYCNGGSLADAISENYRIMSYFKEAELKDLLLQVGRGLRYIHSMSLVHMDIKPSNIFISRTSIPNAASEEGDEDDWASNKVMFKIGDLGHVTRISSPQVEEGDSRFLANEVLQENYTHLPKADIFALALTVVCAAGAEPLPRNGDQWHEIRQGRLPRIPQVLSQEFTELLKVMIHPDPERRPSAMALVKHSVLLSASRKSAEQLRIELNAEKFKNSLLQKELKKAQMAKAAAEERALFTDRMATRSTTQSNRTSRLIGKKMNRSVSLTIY
HSV augment: increases HSV replication in cells; HSV replication augmentation in cells, fold increase; maximum fold increase; hit rate 0.005% among 220,000; in the data active = maximum fold increase above about 1.5; tested in PC3 cells
L929 necroptosis: L929 zVAD cell death inhibition. L929 zVAD necroptosis rescue, ATP luminescence, 24 h; with zVAD 60 µM. AID 1377. viability rescue, % at 10 µM. hit rate 0.38% among 220,000;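 active = activation, scaled between plate controls, above about 75%, limit read from the data; inactive = activation under that limit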;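 note: 0% = zVAD with DMSO and 100% = DMSO alone without zVAD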
V-ATPase pH: yeast V-ATPase proton transport regulation by pHLuorin; AID 504577; hit rate 0.37% among 350,000; response, % at 10 µM; S. cerevisiae, pHLuorin cytosolic pH fluorescence; in the data active = response mostly above about 7.3%, no sharp cut-off; inactive = mostly below about 5.4%; note: actives read high
TNF death inh: TNF-alpha cell death inhibition in Jurkat FADD-/- cells; hit rate 0.068% among 220,000; activation (protection from cell death), % at 10 µM; Jurkat FADD-/- TNF necroptosis rescue, ATP luminescence, 24 h; 0 = TNF only, 100 = no-TNF cells;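 active = activation, meaning protection from cell death, of at least 50% relative to plate controls; inactive = activation below 50%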;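 note: necroptosis triggered by 40 ng/mL TNF-alpha added together with compound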
Wee1 stab conf: human Wee1 degradation inhibition, confirmation. shares compounds with Wee1 degr inh. HeLa Luc-Wee1K328M degradation, luminescence; vehicle 0%, proteasome-blocked wells 100%. activation, % at 5 µM. hit rate 4% among 1,100; in the data active = activation above about 8.9%
The depositor's hits bear a star; i = inactive; . = no result given. Sampled rows, rich in hits. Any-hit rate of the full collection: about 1.4%.

SMILES	Wee1 degr inh	HSV augment	L929 necroptosis	V-ATPase pH	TNF death inh	Wee1 stab conf
Cc1cc(C)cc(N(CCC#N)C(=O)CSc2n[nH]c(N)n2)c1	.	.	.	-1	.	.
N#Cc1ccc(NC(=O)CCc2nc3ccccc3s2)cc1	0	i	1	-2	1	.
CCn1c(=O)c2sccc2n(CC(=O)NC2CCCC2)c1=O	.	.	.	-6	.	.
O=C(N/N=C1\CC(c2ccccc2)Oc2ccccc21)c1cccnc1 (stereo not drawn)	12*	i	8	1	0	0
C=CCNCCCOc1ccc(C(C)(C)c2ccccc2)cc1	13*	i	2	1	-14	-1
Nc1cc(Cl)ccc1Oc1ccc2ccccc2c1	4	i	0	16*	0	.
COCC(=O)N(C)C[C@H]1N[C@@](C)(C(=O)OC)[C@H]2C(=O)N(Cc3ccccc3)C(=O)[C@@H]12	.	.	.	-5	.	.
Oc1cccc2ccc[n+](CC(O)Cn3c4ccccc4c4ccccc43)c12 (stereo not drawn)	18*	i	1	-1	4	-1
O=C(/C=C/Nc1ccc(F)cc1)c1ccc(Br)cc1	9.4*	i	0	-3	0	.
CCCCNS(=O)(=O)c1ccc(NC(=O)Cc2ccccc2[N+](=O)[O-])cc1	14*	i	3	5	0	1
Cc1ccc(C)c(S(=O)(=O)Nc2ccc(C(=O)N3CCOCC3)cc2)c1	.	.	.	-2	.	.
Cc1nc(NC(=O)/C=C/c2ccco2)sc1C	8.9*	i	-1	3	-4	.
O=C(N/N=C/C=C/c1ccccc1)c1ccccn1	8.9*	i	1	0	0	.
CCSc1nnc(NC(=O)CSC2=NN3CCCC(=O)N=C3S2)s1	17*	i	0	2	0	2
O=C(O)CSc1nnc(-c2ccc3c(c2)OCO3)o1	-2	i	1	-6	2	.
O=S(=O)(c1cccc2nsnc12)N1CCN(C/C=C/c2ccccc2)CC1	11*	i	1	4	0	1
Cc1ccccc1NC(=O)c1ccc([N+](=O)[O-])o1	9.0*	i	0	0	-8	.
O=C(OCC(=O)N1CCc2ccccc2C1)c1cc(=O)[nH]c2ccccc12	16*	i	0	0	0	-1
NC(=O)NC(=O)COC(=O)CCCCCNS(=O)(=O)c1ccc2c(c1)OCCO2	-2	i	5	5	0	.
CC1CCCN(C(=O)CSc2nnc3ccccn23)C1 (stereo not drawn)	.	.	.	-1	.	.
COCCNC(=O)CN(CC1CCCO1)C(=O)CCC(=O)Nc1ccccn1 (stereo not drawn)	11*	i	0	3	1	0
COc1ccccc1CNCC(=O)Nc1ccc(C(F)(F)F)cc1	12*	i	1	2	5	0
CCOC(=O)C(NC(C)=O)(Nc1ccc(F)cc1)C(F)(F)F (stereo not drawn)	-3	i	0	-7	0	.
O=C(CN(Cc1ccccc1)C(=O)CCC(=O)Nc1ccccn1)NCc1ccco1	12*	i	1	11	0	-1
CCCCN(C(=O)c1cccs1)c1c(N)n(Cc2ccccc2)c(=O)[nH]c1=O	.	.	.	0	.	.
SMILES	Wee1 degr inh	HSV augment	L929 necroptosis	V-ATPase pH	TNF death inh	Wee1 stab conf
Cc1ccccc1NC(=O)c1cc2ccccc2o1	.	.	.	14*	.	.
CC1CC(C)CN(c2nc(NCc3ccco3)nc(N)c2[N+](=O)[O-])C1 (stereo not drawn)	11*	i	0	-1	1	.
Cc1cccc(-c2nc(CSc3nc4c(c(=O)[nH]3)CCC4)c(C)o2)c1	11*	.	.	-1	-1	-1
CC1CCCN(c2nc(NCc3ccco3)nc(N)c2[N+](=O)[O-])C1 (stereo not drawn)	-1	i	2	-1	0	.
O=C(O)CNC(=O)CC1S/C(=N/N=C2/NC(=O)CS2)NC1=O (stereo not drawn)	13*	i	0	4	0	-1
Cc1c(NC(=O)c2cccc(NC(=O)COc3ccccc3)c2)c(=O)n(-c2ccccc2)n1C	.	.	.	-2	.	.
CC(=O)C1=C(c2cccc([N+](=O)[O-])c2)N(C(C)=O)n2c(C)nnc2S1	10.0*	i	0	-3	-5	.
COc1ccc(-n2nc([N+](=O)[O-])c(=NCCc3ccc(C)cc3)n2O)cc1	25*	i	3	1	0	4
O=C(CSC1=NCCN1)C1COc2ccccc2O1 (stereo not drawn)	12*	i	1	-1	2	1
COc1cc(/C=N/NC(=O)c2ccc(CSc3nncn3C)cc2)cc(OC)c1O	11*	i	8	0	0	-2
COc1ccc(C(=O)CSc2nnc(-c3cc(C)cc(C)c3)o2)cc1	2	i	0	-2	-4	.
COCCCNCCCOc1ccc(C(C)(C)c2ccccc2)cc1	-2	i	1	0	2	.
CC(C)Oc1ccc(C2CC(=O)N(c3cccc(/C=C/C(=O)O)c3)C2=O)cc1 (stereo not drawn)	.	.	.	-1	.	.
O=c1cc(/C=C/c2ccccc2)oc2ccccc12	12*	i	0	-3	-7	5
C[C@H]1CN([C@@H](C)CO)C(=O)Cc2cc(NC(=O)C3CC3)ccc2O[C@H]1CN(C)Cc1ccc(C(=O)O)cc1	.	.	.	0	.	.
O=C(N/N=C/C=C/c1ccccc1)c1n[nH]c2c1CCC2	9.1*	.	-1	4	-15	.
Cc1ccc(NC(=O)NC(=O)CSc2nnc(-c3ccc(Cl)cc3Cl)n2N)c(C)c1	-3	i	1	14*	2	.
c1ccc(C2Nc3ccccc3-c3nc4ccccc4n32)cc1 (stereo not drawn)	15*	i	0	-4	-1	-3
O=C(O)CCn1cc(/C=C2\SC(=S)NC2=O)c(-c2ccccc2)n1	13*	i	-1	0	0	0
O=C(Cc1c(Cl)cccc1Cl)OCC(=O)N1CCc2ccccc2C1	-1	i	0	1	5	.
O=C(CSc1cccs1)Nc1ccc(Cl)cc1	10*	i	1	1	36	.
C/C=C/c1cc(CN2CCN(c3ccccc3)CC2)c(O)c(OC)c1	11*	i	0	0	-1	-5
CC(C)c1cc(C(=O)OCC(=O)NC2CCS(=O)(=O)C2)c(O)c(C(C)C)c1 (stereo not drawn)	.	.	.	1	.	.
Cc1ccc(-c2nnc(SCC(=O)NC(=O)Nc3ccc(C)cc3C)n2N)cc1	-2	i	1	3	1	.
NS(=O)(=O)c1cccc(NC(=O)CSc2nc3ccc(Cl)cc3[nH]2)c1	12*	i	10	0	2	-3
COCCNC(=O)C1(C(F)(F)F)CC(CCCO)CCCO1 (stereo not drawn)	.	i	.	-1	.	.
O=C(O)CCn1cc(/C=C2/NC(=S)N(c3ccccc3)C2=O)c(-c2ccccc2)n1	-2	i	1	-2	2	.
